Experimental data from PubChem BioAssay AID504465 (National Center for Advancing Translational Sciences (NCATS), 2011).
The campaign covered roughly 2,100 compounds. About 210 (10%) were called active. Not shown: some 53% with an inconclusive outcome. Calls follow the shape of the dose curve; as a rule, active = well fitted inhibition curve with a large enough effect; inconclusive = small, poorly fitted or top-dose-only effect, or effect the other way; inactive = no such curve, though single readings can be large or run the other way. Some of the results follow. Where a call stands in place of a potency, no number is given.

test: IN Cell qHTS Assay for Inhibitors of the mTORC1 Signaling Pathway in MEF (Tsc2-/-, p53-/-) Cells: Sytravon; settings: phospho-rpS6 immunofluorescence, 24 h; series mostly up to 38.3 µM; also: nearly all actives have a fitted effect of over 60% in size
In short: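 Immunofluorescence of rpS6 phosphorylation (Ser235/236) in mouse embryonic fibroblasts lacking Tsc2 and p53, after 24 h compound exposure; Hoechst-normalized signal imaged, each well scored as % active cells relative to rapamycin (7.5 nM) and DMSO controls.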
Potency is read from the fitted curve at half-maximal effect.

Compound	Potency
O=C(Cn1cc(SCc2ccccc2)c2ccccc21)N1CCCCC1	inactive
CCC1CCc2nc3sc(C(=O)Nc4ccc(F)c(F)c4)c(N)c3cc2C1 (configuration not stated)	5.85 µM (active)
Cc1ccccc1Cn1cc(NC(=O)c2cc(-c3ccc(Cl)cc3)on2)cn1	inactive
COc1cccc(C(=O)CC2(O)C(=O)N(Cc3ccccc3)c3ccccc32)c1 (configuration not stated)	inactive
CCOc1cc(CNCCSc2nnnn2-c2ccccc2)ccc1OC	inactive
CCCCNC(=O)c1ccc2c(c1)N=C(CC)c1ccccc1S2	inactive
O=C(Nc1cc(Cl)ccc1Cl)c1cc(S(=O)(=O)NCCc2ccccc2)ccc1F	inactive
CCS(=O)(=O)c1oc(-c2ccc(F)cc2)nc1S(=O)(=O)c1ccccc1	0.208 µM (active)
COC(=O)CN1C(=O)C(O)(CC(=O)c2ccc(F)cc2)c2ccccc21 (configuration not stated)	inactive
O=C(Nc1cc(Cl)cc(Cl)c1)c1cc(S(=O)(=O)NC2CCCC2)ccc1F	inactive
CCOc1ccc(-n2nc(CO)c(C(=O)NCc3cccs3)n2)cc1	inactive
CC1CCCN(CCCNC(=O)c2ccc3c(c2)N(Cc2cccc(Cl)c2)C(=O)c2ccccc2S3(=O)=O)C1 (configuration not stated)	inactive
Cc1ccccc1NC(=O)CCn1cnc2onc(-c3ccc(F)cc3)c2c1=O	inactive
CCS(=O)(=O)c1ncc(Cl)c(C(=O)N(Cc2ccccc2)c2ccc(OC)cc2)n1	3.29 µM (active)
O=C(NC1CCN(Cc2ccccc2)CC1)c1ccc(Cn2c(=O)c3ccccc3n(Cc3ccc(F)cc3)c2=O)cc1	2.61 µM (active)
CC1=C(C(=O)Nc2ccc(Cl)cc2)C(c2ccccc2)n2ncc(C(=O)Nc3ccccc3)c2N1 (configuration not stated)	inactive
CCN(CC)CCNC(=O)c1ccc(-n2c(-c3ccccc3)cc3c2CCCC3)cc1	inactive
COc1ccccc1CNC(=O)CCCn1c(=O)c2ccccc2n(Cc2ccc(F)cc2)c1=O	inactive
COc1ccccc1C(=O)Nc1nc2ccc(S(=O)(=O)N3CCCC3)cc2s1	inactive
COc1ccc(-c2nc3cc(NC(=O)Cc4ccc(Cl)cc4)ccc3o2)cc1OC	3.29 µM (active)
COc1ccc(OC)c(NC(=O)c2c(NCc3ccc(C)o3)sc3c2CCCCC3)c1	inactive
COc1ccc(NC(=O)c2c(C)oc3ccc(O)c(CN4CCC(C)CC4)c23)cc1Cl	13.1 µM (active)
O=C(Cn1c(=O)oc2cc(S(=O)(=O)NCc3ccccc3)ccc21)NCc1ccc(Cl)cc1	inactive

Compound	Potency
Cc1cccc(OCc2ccc(-c3nc(C#N)c(NCCN(C)C)o3)o2)c1	5.85 µM (active)
O=C1CSC2(C(=O)N(Cc3cccc(C(F)(F)F)c3)c3ccccc32)N1c1ccc(F)c(F)c1 (configuration not stated)	inactive
CCOC(=O)c1c(C)[nH]c(CCC(=O)Nc2cc(C)cc(C)c2)c1C	inactive
COc1ccc(/C=C/C(=O)Nc2ccc3nc4c(c(Nc5ccccc5OC)c3c2)CCCC4)cc1	2.07 µM (active)
O=C(CSCc1ccc(F)cc1)N1CCc2c([nH]c3ccccc23)C1c1ccc(Cl)cc1 (configuration not stated)	inactive
COc1cc(Cl)c(C)cc1Nc1c2c(nc3ccccc13)CCC2	inactive
CCN(CC)CCCNc1cc(-c2ccccc2)nc(C)n1	inactive
COc1ccccc1C(=O)Nc1sc(Nc2ccccc2)nc1C(N)=O	18.5 µM (active)
Cc1ccc(CNc2nc3c(c(=O)n(C)c(=O)n3C)n2Cc2ccc(Cl)cc2)cc1	inactive
CCCC(=O)Nc1cccc(-c2cn3c(C)csc3n2)c1	inactive
COc1ccc(NC(=O)CN2C(=O)C(=O)c3ccccc32)c(OC)c1	inactive
CN1CCN(C2(CNC(=O)COc3ccc(C(C)(C)C)cc3)CCCCC2)CC1	14.7 µM (active)
Cc1ccccc1Nc1c(-c2c[nH]c3ccccc23)nc2cccc(C)n12	inactive
COc1ccc(N2CCN(CC(O)COc3ccc(C)c(C)c3)CC2)cc1 (configuration not stated)	inactive
Cc1cc(C)c(Nc2ncnc3c2cnn3C)c(C)c1	inactive
CCC1CN(C(=O)NCc2ccccc2)c2cc(C)ccc2O1 (configuration not stated)	inactive
Cc1ccc(CNS(=O)(=O)c2cc(C(=O)Nc3cccc(C(F)(F)F)c3)ccc2F)cc1	inactive
CCOC(=O)c1c(C)[nH]c(CCC(=O)NCc2ccc(OC)cc2OC)c1C	inactive
Cc1cccc(CS(=O)(=O)c2ncc(Cl)c(C(=O)NCc3ccccc3)n2)c1	18.5 µM (active)
FC(F)(F)c1ccc(C2=Nc3ccccc3NC(c3cccs3)=N2)cc1	inactive
COc1ccc(C(=O)N2CCc3cc(OC)c(OC)cc3C2COc2ccc3c(C)cc(=O)oc3c2)c(OC)c1 (configuration not stated)	inactive
COCCn1c(=N)c(C(=O)NCc2ccco2)cc2c(=O)n3cc(C)ccc3nc21	13.1 µM (active)
CCN(CC)CCn1c(=N)n(CC(O)COc2ccccc2C)c2ccccc21 (configuration not stated)	5.85 µM (active)

Compound	Potency
CCOc1ccc(NC(=O)Cn2c(=O)n(CCCCCC(=O)NCc3ccccc3)c(=O)c3sccc32)cc1	inactive
COc1ccc(Oc2nc3c(C)cccn3c(=O)c2/C=C(\C#N)c2nc3ccccc3[nH]2)cc1	inactive
O=c1[nH]c(SCc2ccc(Br)cc2)nc2c1CCCC2	inactive
COC(=O)c1scc(-c2ccc(C)cc2)c1S(=O)(=O)Nc1cc(Cl)ccc1C	inactive
COc1ccccc1NC(=O)CSc1nnc2c(n1)[nH]c1ccccc12	inactive
COc1ccc(N2CCN(C(=O)C(C)n3nc(C)c4sc5ccccc5c4c3=O)CC2)cc1 (configuration not stated)	1.85 µM (active)
Cc1ccc2onc(CC(=O)Nc3cccc(C(F)(F)F)c3)c2c1	inactive
CCN(C(=O)CN1C(=O)c2ccccc2Sc2ccc(C(=O)OC)cc21)c1cccc(C)c1	inactive
Cc1n[nH]c(C)c1S(=O)(=O)N(CC(=O)Nc1ccc(C(F)(F)F)cc1)c1ccc(C(C)C)cc1	inactive
COc1ccc(OC)c(NC(=O)c2c(NCc3ccc(C)o3)sc3c2CCC(C)C3)c1 (configuration not stated)	inactive
Cc1ccccc1OCc1ccc(-c2nc(C#N)c(N3CCN(C)CC3)o2)o1	inactive
COc1ccc(-c2cc(NCc3ccc(C)cc3)n3cnnc3n2)cc1	inactive
CCC(C(=O)N1CCN(c2cc(Cl)ccc2C)CC1)n1nc(C)c2sc3ccccc3c2c1=O (configuration not stated)	inactive
Cc1ccc(OCC(=O)Nc2ccc3nc(Nc4cccc(Cl)c4)cc(C)c3c2)cc1	14.7 µM (active)
CCc1ccc(Sc2cc(C(=O)NCCCN3CCCC(C)C3)c3ccccc3n2)cc1 (configuration not stated)	inactive
Cc1ccccc1CNCCCSc1nnnn1-c1ccccc1	inactive
CCN(Cc1ccccc1)Cc1c(O)ccc2oc(C)c(C(=O)Nc3ccc(C)cc3C)c12	inactive
COc1ccc(C2C(=O)N(C3CCCCCC3)CC(=O)N2CCc2ccccc2)cc1 (configuration not stated)	inactive
Cc1nc(-c2ccc(F)cc2)sc1CCNC(=O)C(=O)Nc1ccc2c(c1)OCCO2	inactive
COc1ccc(N2CC(c3nc(-c4cc(OC)c(OC)c(OC)c4)no3)CC2=O)cc1Cl (configuration not stated)	inactive
O=C(COc1ccc2oc3c(c2c1)CCCC3)Nc1cccc(Br)c1	inactive
COc1cc(C(=O)CC2(O)C(=O)N(Cc3ccccc3Cl)c3ccccc32)cc(OC)c1OC (configuration not stated)	0.147 µM (active)
CSc1ccc(CCNS(=O)(=O)c2cc(-c3cc(C)no3)ccc2C)cc1	inactive

Compound	Potency
CCN(CC)CCCNc1ncnc2c1cnn2-c1ccc(C)c(C)c1	inactive
CCCc1nn2c(=O)cc(COC(=O)c3cccc(NC(=O)c4ccc(OCC)cc4)c3)nc2s1	inactive
Cc1ccc(F)cc1NC(=O)CSc1nc(-c2cccs2)cc(C(F)(F)F)n1	11.7 µM (active)
CCCCN(CC)CCCNC(=O)c1ccc2c(c1)N(Cc1ccc(C)cc1)C(=O)c1ccccc1S2	inactive
Cc1ccc(-c2nnc(Nc3cccc(Cl)c3)c3ccccc23)cc1S(=O)(=O)N1CCN(C)CC1	9.27 µM (active)
CCOc1ccccc1NC(=O)CN1C(=O)C(=O)c2ccccc21	inactive
CCCCN1C(=O)c2[nH]nc(-c3ccccc3O)c2C1c1cccc(OCc2ccccc2)c1 (configuration not stated)	20.7 µM (active)
CCC1CCCCN1C(=O)CSc1n[nH]c(-c2ccccc2)n1 (configuration not stated)	inactive
CCCCN1C(C(=O)c2ccccc2)=C(OC(C)=O)c2ccccc2S1(=O)=O	inactive
CCOc1ccc(-c2cc(NC(=O)c3ccc(C)cc3)c(C(=O)OC)s2)cc1	inactive
CN(C)C1(CNC(=O)COc2ccc(C(C)(C)C)cc2)CCCCC1	inactive
CCOC(=O)c1sc2ccccc2c1S(=O)(=O)Nc1ccc(CC)cc1	inactive
Cc1ccc(NC(=O)CCNS(=O)(=O)c2cccc3nonc23)cc1Cl	inactive
CCc1c(C)nc2nncn2c1NCc1ccc(Cl)cc1	inactive
CCC1=Nc2cc(C(=O)NCc3ccccc3Cl)ccc2Sc2ccc(C)cc21	inactive
Cc1ccc(NS(=O)(=O)c2cc(-c3cnc(C4CC4)o3)ccc2C)cc1Cl	inactive
Cc1nn(C(C)C(=O)NC2CCC(C)CC2)c(=O)c2c1sc1ccccc12 (configuration not stated)	5.21 µM (active)
COc1ccc(C)cc1NC(=O)c1cc(S(=O)(=O)NC2CCCCCC2)ccc1F	inactive
Cc1ccc2[nH]cc(C(c3ccccc3)c3ccc(Cl)s3)c2c1 (configuration not stated)	inactive
CCc1ccc(Sc2cc(C(=O)NCCCN3CCC(C)CC3)c3ccccc3n2)cc1	inactive
Cc1nn(-c2ccc(N3CCOCC3)nn2)c(C)c1CCC(=O)NCc1ccccc1F	inactive
CCc1cccc(NC(=O)c2oc3ccc4c(c3c2C)C(=O)CC(C)(C)O4)c1	inactive
COc1ccccc1Oc1nc2c(C)cccn2c(=O)c1/C=C(\C#N)c1nc2ccccc2[nH]1	inactive
